The source of these data is the supplement of paper PMC10849652.

Holding throughout (assay): log2 fold change, soluble protein after heating vs DMSO (PISA); higher = thermal stabilisation; K562 lysate, 10 uM; active = over 0.2 and 3.5 SD of the protein, either way, in both replicates (recomputed)
Compound in one experiment: CCCS(=O)(=O)Nc1ccc(F)c(C(=O)c2c[nH]c3ncc(-c4ccc(Cl)cc4)cc23)c1F [vemurafenib]
The procedure, abridged:
(§1)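 K562 pellets were dounce-homogenised in PBS pH 7.4 with 1 mM MgCl2, and the crude extract at 1 mg/mL protein was treated with 10 μM compound for 30 min. Aliquots were heated for 3 min across 48°C-58°C, pooled, and brought to 0.5% NP-40 at 4°C; soluble protein was the supernatant after 21,000xg for 90 min. Soluble protein was quantified by TMTpro 16plex LC-MS/MS with channel sums equalised, and reported as log2 fold change in thermal stability against DMSO controls, with values from duplicates.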

Compound in experiment [1]: CCCS(=O)(=O)Nc1ccc(F)c(C(=O)c2c[nH]c3ncc(Cl)cc23)c1F
The procedure, abridged: as §1

Compound in another experiment: CCN(CCCOc1ccc2c(Nc3cc(CC(=O)Nc4cccc(F)c4)[nH]n3)ncnc2c1)CCOP(=O)(O)O [barasertib]
In outline: as §1

Compound in experiment [2]: CC[C@@H]1C(=O)N(C)c2cnc(Nc3ccc(C(=O)NC4CCN(C)CC4)cc3OC)nc2N1C1CCCC1
In outline: as §1

Compound in another experiment: CC[C@@H]1C(=O)N(C)c2cnc(Nc3ccc(C(=O)N[C@H]4CC[C@H](N5CCN(CC6CC6)CC5)CC4)cc3OC)nc2N1C(C)C [volasertib]
The procedure, abridged:
as §1

Compound in experiment [3]: CCn1c(C(=O)N(C2CC2)C2CC2)cc2c3c(ncn3C)c(Nc3cc(C)n(C)n3)nc21
The procedure, abridged: as §1

Compound in experiment [4]: CCn1cc(-c2ccnc3[nH]c(-c4cccc(CN(C)C)c4)cc23)c(-c2ccc(NC(=O)N(C)C)cc2)n1
In outline: as §1

Compound in experiment [5]: CN1CCC(CNc2ccc3ncc(-c4cccc(OC(F)(F)F)c4)n3n2)CC1
The procedure, abridged:
as §1

Compound in another experiment: CN1CCN(CCOc2cc(OC3CCOCC3)c3c(Nc4c(Cl)ccc5c4OCO5)ncnc3c2)CC1 [saracatinib]
The procedure, abridged:
as §1

Compound in a further experiment: CN1CCN(c2nc(C3=C(c4c[nH]c5ccccc45)C(=O)NC3=O)c3ccccc3n2)CC1 [sotrastaurin]
The procedure, abridged:
as §1

The full data set covers some 8,800 targets. This sample favours those with a hit. About 0.5% of all pairs of compound and target were hits. Values without a mark were called inactive.

Chain of UniProt Q92564 (Q92564 whole entry, looked up): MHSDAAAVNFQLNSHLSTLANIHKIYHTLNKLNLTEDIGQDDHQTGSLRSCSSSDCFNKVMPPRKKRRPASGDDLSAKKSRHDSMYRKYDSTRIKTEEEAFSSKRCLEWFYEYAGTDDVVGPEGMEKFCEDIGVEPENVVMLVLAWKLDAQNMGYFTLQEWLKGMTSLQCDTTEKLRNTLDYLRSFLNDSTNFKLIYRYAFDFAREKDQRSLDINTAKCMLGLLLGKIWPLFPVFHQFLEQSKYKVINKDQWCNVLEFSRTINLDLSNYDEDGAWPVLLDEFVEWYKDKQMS
Chain of UniProt Q1MSJ5 (Q1MSJ5 whole entry, looked up): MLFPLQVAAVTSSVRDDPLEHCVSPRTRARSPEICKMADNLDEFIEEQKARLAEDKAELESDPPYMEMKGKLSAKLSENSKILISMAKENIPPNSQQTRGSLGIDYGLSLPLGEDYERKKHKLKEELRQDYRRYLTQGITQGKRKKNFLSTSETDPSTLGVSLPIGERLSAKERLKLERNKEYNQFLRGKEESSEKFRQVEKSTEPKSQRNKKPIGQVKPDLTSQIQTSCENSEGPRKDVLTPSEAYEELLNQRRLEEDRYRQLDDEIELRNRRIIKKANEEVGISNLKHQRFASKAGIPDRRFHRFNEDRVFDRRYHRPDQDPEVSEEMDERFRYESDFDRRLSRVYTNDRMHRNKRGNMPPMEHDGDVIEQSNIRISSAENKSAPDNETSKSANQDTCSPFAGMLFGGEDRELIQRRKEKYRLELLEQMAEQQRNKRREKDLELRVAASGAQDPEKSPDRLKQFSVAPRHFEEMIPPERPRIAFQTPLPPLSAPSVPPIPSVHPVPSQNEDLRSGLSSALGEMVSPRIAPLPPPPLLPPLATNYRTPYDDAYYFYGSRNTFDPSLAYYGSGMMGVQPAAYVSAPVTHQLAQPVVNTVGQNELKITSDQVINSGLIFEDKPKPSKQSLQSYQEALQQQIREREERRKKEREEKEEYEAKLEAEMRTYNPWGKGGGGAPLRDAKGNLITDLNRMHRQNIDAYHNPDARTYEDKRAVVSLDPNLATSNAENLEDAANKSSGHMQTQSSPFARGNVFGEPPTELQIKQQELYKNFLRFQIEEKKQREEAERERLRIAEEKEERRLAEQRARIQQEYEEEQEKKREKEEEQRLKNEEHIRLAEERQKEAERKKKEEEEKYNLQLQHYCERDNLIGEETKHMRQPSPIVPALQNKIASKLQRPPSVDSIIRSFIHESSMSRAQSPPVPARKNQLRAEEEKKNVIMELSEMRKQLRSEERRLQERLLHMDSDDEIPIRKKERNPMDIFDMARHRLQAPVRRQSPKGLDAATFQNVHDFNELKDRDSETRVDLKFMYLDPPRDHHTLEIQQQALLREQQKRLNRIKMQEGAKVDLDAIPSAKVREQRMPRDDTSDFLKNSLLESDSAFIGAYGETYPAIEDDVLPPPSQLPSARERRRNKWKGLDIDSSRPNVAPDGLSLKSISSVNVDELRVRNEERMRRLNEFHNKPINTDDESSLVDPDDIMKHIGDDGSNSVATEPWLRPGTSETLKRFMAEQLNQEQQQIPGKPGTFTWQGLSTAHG
Chain of UniProt Q6PJW8 (Q6PJW8 whole entry, looked up): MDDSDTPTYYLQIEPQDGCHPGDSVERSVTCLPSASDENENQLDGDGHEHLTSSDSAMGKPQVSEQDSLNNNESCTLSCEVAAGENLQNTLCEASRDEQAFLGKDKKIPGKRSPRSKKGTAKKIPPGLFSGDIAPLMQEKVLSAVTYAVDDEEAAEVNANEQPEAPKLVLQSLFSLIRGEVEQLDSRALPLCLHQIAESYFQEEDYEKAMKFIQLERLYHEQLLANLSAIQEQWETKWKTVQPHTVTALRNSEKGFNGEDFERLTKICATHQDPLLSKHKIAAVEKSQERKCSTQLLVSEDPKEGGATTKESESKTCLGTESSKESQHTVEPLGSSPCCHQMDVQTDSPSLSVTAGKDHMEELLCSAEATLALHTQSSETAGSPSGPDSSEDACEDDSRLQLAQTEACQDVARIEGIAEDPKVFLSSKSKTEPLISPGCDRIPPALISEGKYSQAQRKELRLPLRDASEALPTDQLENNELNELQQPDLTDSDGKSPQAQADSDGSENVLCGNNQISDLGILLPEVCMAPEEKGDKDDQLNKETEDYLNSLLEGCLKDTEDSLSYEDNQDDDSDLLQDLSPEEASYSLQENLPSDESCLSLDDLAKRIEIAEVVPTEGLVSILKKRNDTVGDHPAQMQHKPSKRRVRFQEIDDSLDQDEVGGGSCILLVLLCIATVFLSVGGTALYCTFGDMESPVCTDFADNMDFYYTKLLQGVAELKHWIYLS
Chain of UniProt Q96BY6 (Q96BY6 whole entry, looked up): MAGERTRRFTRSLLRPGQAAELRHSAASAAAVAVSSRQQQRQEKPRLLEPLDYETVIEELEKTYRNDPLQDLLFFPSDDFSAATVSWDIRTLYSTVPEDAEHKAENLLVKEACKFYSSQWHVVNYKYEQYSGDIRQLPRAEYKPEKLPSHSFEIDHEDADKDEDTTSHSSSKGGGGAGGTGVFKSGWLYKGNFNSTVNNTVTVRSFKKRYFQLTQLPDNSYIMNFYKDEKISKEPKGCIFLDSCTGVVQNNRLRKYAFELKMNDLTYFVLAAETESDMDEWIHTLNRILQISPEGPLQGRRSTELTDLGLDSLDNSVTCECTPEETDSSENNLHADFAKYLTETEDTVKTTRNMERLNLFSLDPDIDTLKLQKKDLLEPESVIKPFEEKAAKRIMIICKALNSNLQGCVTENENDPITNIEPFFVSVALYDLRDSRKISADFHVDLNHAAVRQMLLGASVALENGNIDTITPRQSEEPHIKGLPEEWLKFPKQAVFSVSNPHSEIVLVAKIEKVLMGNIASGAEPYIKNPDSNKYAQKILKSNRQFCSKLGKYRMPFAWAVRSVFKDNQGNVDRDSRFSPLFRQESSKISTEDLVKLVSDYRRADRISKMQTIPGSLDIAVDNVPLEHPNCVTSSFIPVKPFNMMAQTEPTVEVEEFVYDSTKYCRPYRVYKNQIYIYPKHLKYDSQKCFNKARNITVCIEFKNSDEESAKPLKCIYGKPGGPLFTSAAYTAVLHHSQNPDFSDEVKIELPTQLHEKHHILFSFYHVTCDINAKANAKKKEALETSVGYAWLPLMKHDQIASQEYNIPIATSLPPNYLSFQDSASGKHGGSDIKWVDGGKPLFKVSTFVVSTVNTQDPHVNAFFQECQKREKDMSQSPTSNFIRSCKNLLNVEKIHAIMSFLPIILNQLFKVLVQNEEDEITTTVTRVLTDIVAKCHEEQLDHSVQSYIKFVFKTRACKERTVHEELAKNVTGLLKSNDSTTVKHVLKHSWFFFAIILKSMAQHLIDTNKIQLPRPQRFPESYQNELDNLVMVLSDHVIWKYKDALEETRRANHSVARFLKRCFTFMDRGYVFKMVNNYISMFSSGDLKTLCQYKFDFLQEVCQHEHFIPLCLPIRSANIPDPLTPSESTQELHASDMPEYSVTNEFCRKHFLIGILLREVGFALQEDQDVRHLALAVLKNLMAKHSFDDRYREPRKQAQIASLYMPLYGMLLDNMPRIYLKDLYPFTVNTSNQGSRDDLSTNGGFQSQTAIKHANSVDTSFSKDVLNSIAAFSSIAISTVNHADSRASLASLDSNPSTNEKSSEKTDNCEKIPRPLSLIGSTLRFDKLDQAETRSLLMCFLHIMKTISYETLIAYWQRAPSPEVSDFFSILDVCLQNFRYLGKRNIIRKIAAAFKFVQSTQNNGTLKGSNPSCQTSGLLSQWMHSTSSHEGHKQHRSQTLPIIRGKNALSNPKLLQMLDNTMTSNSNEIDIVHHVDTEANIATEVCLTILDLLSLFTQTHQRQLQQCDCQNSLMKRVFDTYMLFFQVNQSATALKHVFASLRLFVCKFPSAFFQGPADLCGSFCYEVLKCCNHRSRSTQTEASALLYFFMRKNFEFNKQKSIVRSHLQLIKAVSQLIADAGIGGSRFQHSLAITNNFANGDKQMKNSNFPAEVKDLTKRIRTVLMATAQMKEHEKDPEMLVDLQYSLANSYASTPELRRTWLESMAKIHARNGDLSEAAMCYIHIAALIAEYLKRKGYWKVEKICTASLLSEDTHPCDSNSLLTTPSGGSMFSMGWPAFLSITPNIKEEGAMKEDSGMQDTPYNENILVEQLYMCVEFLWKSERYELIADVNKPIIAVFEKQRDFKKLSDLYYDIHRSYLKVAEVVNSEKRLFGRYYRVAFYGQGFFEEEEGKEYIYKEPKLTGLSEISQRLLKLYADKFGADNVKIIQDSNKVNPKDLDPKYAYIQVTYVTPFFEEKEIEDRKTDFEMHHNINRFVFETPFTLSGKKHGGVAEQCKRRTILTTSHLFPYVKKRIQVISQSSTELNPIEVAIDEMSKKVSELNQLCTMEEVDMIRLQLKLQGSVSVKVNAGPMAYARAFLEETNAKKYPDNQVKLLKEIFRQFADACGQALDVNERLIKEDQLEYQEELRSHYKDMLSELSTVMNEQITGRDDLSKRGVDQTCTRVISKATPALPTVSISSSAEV
Chain of UniProt Q9P0U4 (Q9P0U4 whole entry, looked up): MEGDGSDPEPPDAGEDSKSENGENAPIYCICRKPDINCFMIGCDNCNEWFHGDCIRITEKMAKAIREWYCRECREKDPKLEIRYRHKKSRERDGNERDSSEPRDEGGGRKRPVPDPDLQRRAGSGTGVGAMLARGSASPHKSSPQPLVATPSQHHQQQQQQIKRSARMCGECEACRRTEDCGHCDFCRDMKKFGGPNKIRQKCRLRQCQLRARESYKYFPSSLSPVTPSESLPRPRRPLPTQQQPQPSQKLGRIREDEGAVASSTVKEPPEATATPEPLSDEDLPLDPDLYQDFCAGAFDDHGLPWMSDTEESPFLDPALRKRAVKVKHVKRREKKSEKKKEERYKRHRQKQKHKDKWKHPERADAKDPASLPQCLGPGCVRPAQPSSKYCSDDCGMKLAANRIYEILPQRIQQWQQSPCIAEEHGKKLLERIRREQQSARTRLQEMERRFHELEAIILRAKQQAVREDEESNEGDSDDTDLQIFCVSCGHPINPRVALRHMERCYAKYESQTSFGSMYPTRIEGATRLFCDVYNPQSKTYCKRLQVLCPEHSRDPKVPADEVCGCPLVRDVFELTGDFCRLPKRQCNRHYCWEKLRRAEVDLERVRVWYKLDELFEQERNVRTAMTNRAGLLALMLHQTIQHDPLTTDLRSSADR

As to CXXC1 isoform 2 (UniProt Q9P0U4), the log2 fold change was -0.029 in the experiment with vemurafenib; -0.117 in experiment [1]; -0.02 with barasertib; -0.256 in experiment [2]; -0.027 with volasertib; 0.031 in experiment [3]. The log2 fold change was -0.072 in [4], 0.041 in experiment [5], -0.066 in the experiment with saracatinib and -0.04 with sotrastaurin.
For CLASP2 isoform 3 (UniProt O75122), the log2 fold change with vemurafenib was 0.054; in [1] it was -0.002; with barasertib, 0.02; in experiment [2], 0.015; with volasertib it was -0.006; in experiment [3], 0.013. Further, the log2 fold change was -0.162 in experiment [4], 0.093 in experiment [5], 0.011 in the experiment with saracatinib and 0.01 in the experiment with sotrastaurin.
Turning to CHML (UniProt P26374), the log2 fold change was 0.01 with vemurafenib; 0.008 in experiment [1]; 0.004 in the experiment with barasertib; 0.011 in experiment [2]; 0.022 with volasertib; -0.007 in experiment [3]. Further, the log2 fold change in experiment [4] is -0.012; in experiment [5], 0.026; with saracatinib, -0.002; with sotrastaurin, 0.005.
For the target DCUN1D4 isoform 3 (UniProt Q92564), the log2 fold change with vemurafenib was 0.066; in [1], 0.075; with barasertib, -0.027; in [2], -0.321 (active); with volasertib, 0.049; in [3], -0.02. The log2 fold change in [4] is -0.036; in experiment [5], 0.02; with saracatinib, 0.005; in the experiment with sotrastaurin it was 0.028.
Consider DOK1 (UniProt Q99704), for which the log2 fold change was 0.028 in the experiment with vemurafenib; 0.061 in experiment [1]; -0.027 with barasertib; -0.113 in [2]; -0.026 in the experiment with volasertib; 0.021 in experiment [3]. Further, the log2 fold change in experiment [4] is -0.055; in [5], 0.101; in the experiment with saracatinib it was 0.024; with sotrastaurin it was 0.029.
On to CMBL (UniProt Q96DG6), for which the log2 fold change with vemurafenib is -0.053; in experiment [1], -0.027; with barasertib it was -0.026; in experiment [2], 0.081; with volasertib, 0.183; in experiment [3], 0.004. The log2 fold change in [4] is -0.174; in [5], 0.129; with saracatinib it was -0.016; in the experiment with sotrastaurin, -0.015.
Regarding CPT1A (UniProt P50416), the log2 fold change in the experiment with vemurafenib is 0.024; in experiment [1], 0.035; with barasertib, 0.048; in [2], 0.038; in the experiment with volasertib, 0.032; in experiment [3], -0.018. Moreover, the log2 fold change is 0 in experiment [4], -0.137 in experiment [5], -0.004 with saracatinib and -0.014 in the experiment with sotrastaurin.
Take COL6A5 (UniProt A8TX70): the log2 fold change with vemurafenib is 0.073; in [1], 0.041; with barasertib it was 0.09; in experiment [2], 0.078; in the experiment with volasertib, -0.044; in experiment [3] it was -0.055. For the same target, the log2 fold change in experiment [4] was -0.834 (active); in experiment [5], 0.374; with saracatinib, -0.048; in the experiment with sotrastaurin, -0.03.
Take DOCK10 (UniProt Q96BY6): the log2 fold change in the experiment with vemurafenib was 0.095; in experiment [1], -0.008; with barasertib it was -0.054; in experiment [2], 0.085; in the experiment with volasertib it was 0.027; in experiment [3] it was 0.043. The log2 fold change in experiment [4] was -0.747 (active); in experiment [5], 0.387; with saracatinib, 0.001; in the experiment with sotrastaurin it was 0.007.
For CIC (UniProt I3L2J0), the log2 fold change was -0.077 with vemurafenib; -0.043 in experiment [1]; 0.4 (active) with barasertib; -0.057 in [2]; -0.032 in the experiment with volasertib; 0.001 in experiment [3]. Also, the log2 fold change is -0.05 in experiment [4], -0.004 in experiment [5], 0.021 with saracatinib and -0.016 with sotrastaurin.
For CSPP1 (UniProt Q1MSJ5), the log2 fold change with vemurafenib was 0.03; in experiment [1], -0.505 (active); with barasertib it was 0.026; in experiment [2], 0.057; with volasertib, 0.125; in experiment [3], 0.05. The log2 fold change in experiment [4] was 0.029; in [5], -0.006; with saracatinib, -0.049; with sotrastaurin, -0.046.
For the target DENND6A (UniProt Q8IWF6), the log2 fold change was 0.025 with vemurafenib; 0.033 in [1]; 0.066 with barasertib; 0.029 in [2]; -0.062 with volasertib; 0.019 in [3]. Besides, the log2 fold change in experiment [4] is 0.017; in experiment [5], 0.004; in the experiment with saracatinib it was -0.012; with sotrastaurin it was -0.027.
Consider CNST (UniProt Q6PJW8), for which the log2 fold change in the experiment with vemurafenib was 0.002; in [1], -0.026; with barasertib, -0.07; in experiment [2], 0.079; in the experiment with volasertib, -0.008; in experiment [3], 0.02. Besides, the log2 fold change was -0.066 in experiment [4], 0.019 in [5], 0.033 in the experiment with saracatinib and 0.039 in the experiment with sotrastaurin.
Take DOCK8 (UniProt Q8NF50): the log2 fold change with vemurafenib was 0.005; in [1], 0.013; in the experiment with barasertib it was 0.034; in experiment [2] it was -0.075; with volasertib, -0.065; in experiment [3], 0.04. The log2 fold change is 0 in experiment [4], -0.033 in [5], 0.012 with saracatinib and 0.023 with sotrastaurin.
COX20 isoform 2 (UniProt Q5RI15): the log2 fold change with vemurafenib is 0.011; in experiment [1] it was -0.011; with barasertib it was -0.329; in [2] it was 0.144; in the experiment with volasertib it was 0.021; in experiment [3], -0.015. For the same target, the log2 fold change is 0.623 (active) in experiment [4], -0.232 in experiment [5], -0.015 in the experiment with saracatinib and 0.001 with sotrastaurin.
